# In PubChem BioAssay:
# Values without a mark were called inactive. Calls of active or inactive are those of the source. Unless noted, no rule for the calls is given here.
# System: not listed separately
# Assay: HepG2 cytotoxicity, primary screen, cytotoxicity control for P. falciparum antimalarial project, cell-based, ATP luminescence (AID 2303;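 active = inhibition above 50%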;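 also: 0% = DMSO wells and 100% = digitonin-killed cells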)
# Settings: HepG2 viability, 24-48 h, at 10 µM, hits give high values
row,SMILES,inhibition
1,Cc1cccc(NC(=O)NC2CCN(CCCCCNC(=O)/C=C/c3ccc(Cl)c(Cl)c3)CC2)c1,34%
2,CCOC(=O)c1ccc(N=C2SC(=Cc3cc(Br)ccc3O)C(=O)N2C)cc1,-3%
3,Cc1cc(N(C)C)nc(Nc2ccc(NC(=O)CCc3ccccc3)cc2)n1,20%
4,O=C(NC1CCCC1)c1ccc(N2CCC(NCc3cccc(C(F)(F)F)c3)CC2)cc1,11%
5,Cc1cccc2[nH]c(-c3ccc(-c4ccc(NC(=O)Nc5ccc(Cl)c(Cl)c5)cc4)cc3)nc12,37%
6,CNCCNCc1cccc(-c2cccc(-c3nc4c(C)cccc4[nH]3)c2)c1,6%
7,NC1=NC2(CCCCC2)N(OCCOc2ccc(Cc3ccccc3)cc2)C(N)=N1,34%
8,CCCC(C)Nc1nc(C)cc(N[C@@H](CC(C)C)C(=O)Nc2ccc(OC)cc2)n1 (stereo not given in full),18%
9,Nc1nccc2ccc(-c3cccc(O)c3)cc12,43%
10,CN(Cc1cc(C(F)(F)F)cc(C(F)(F)F)c1)C(=O)C(Cc1ccc(F)cc1)C1CCCNC1 (stereo not given),10%
11,COc1ccc(-c2c(-c3ccc(OCc4ccccc4)cc3O)n[nH]c2C(F)(F)F)cc1,49%
12,Cc1nc(C)c(CC(=O)Nc2ccc(-c3cccc(-c4nc5ccc(C(F)(F)F)cc5[nH]4)c3)cc2)s1,67% (active)
13,CC(Cc1ccc(Cl)cc1)Nc1nc(NC2CCCC2)nc(N2CCC(C#N)(c3ccccc3)CC2)n1 (stereo not given),15%
14,O=C(c1cc2ccccc2o1)N1CCc2cc3nccc(N4CCN5CCC[C@H]5C4)c3cc21,62% (active)
15,COc1cc(NC(=O)Nc2ccc(Br)cc2C(=O)Nc2ccc(Br)cc2)cc(OC)c1OC,-4%
16,COc1ccc2nccc([C@@H](O)CN3CCC(NC/C=C/c4cccnc4)CC3)c2c1,-7%
17,CC(C)(C)C(=O)Nc1ccc(C(=O)Nc2cccc(-c3nc4ccccc4[nH]3)c2)cc1,56% (active)
18,COc1ccc(Nc2ncc3c(-c4cccc(NC(=O)Cc5ccc(F)cc5)c4)c[nH]c3n2)cc1OC,21%
19,OCC1CCN(Cc2ccc(-c3ccc(-c4nc5ccc(C(F)(F)F)cc5[nH]4)cc3)cc2)CC1,17%
20,CN(C)CCOc1cc(NC(=O)Nc2ccc(Cl)cc2C(F)(F)F)ccc1I,-2%

row,SMILES,inhibition
1,NC(N)=NN=CC(=O)Nc1cccc(C(F)(F)F)c1,21%
2,Cc1cc(Nc2cccc(C(F)(F)F)c2)nc(NCc2ccccc2)n1,17%
3,COc1ccc2nccc([C@@H](O)CN3CCC(NCc4cc5c(Cl)cccc5[nH]4)CC3)c2c1,40%
4,Fc1ccc2[nH]c3c(NCCCN4CCOCC4)ncnc3c2c1,14%
5,Cc1cc(N2CCC(C)CC2)nc2cc(O)ccc12,31%
6,COc1ccc2nccc([C@@H](O)CN3CCC(NCc4ccc5sc(=O)[nH]c5c4)CC3)c2c1,1%
7,COc1ccc(S(=O)(=O)N(CC(=O)NN=C(C)c2cccs2)c2cc(C)cc(C)c2)cc1OC,12%
8,CC(C)CNCc1ccc(-c2ccccc2CNC2CCN(Cc3ccccc3)CC2)cc1,28%
9,COc1ccc(CCn2c(=N)c(C(=O)NCc3cccnc3)cc3c(=O)n4ccccc4nc32)cc1,16%
10,Cc1ccccc1C(O)CNc1ccnc(Nc2cccc(C#N)c2)n1 (stereo not given),22%
11,COc1ccc(NC(=O)NC2CCN(c3ccnc4cc(Cl)ccc34)CC2)cc1,5%
12,COc1ccccc1C(=O)Nc1cccc(N2CCC(NCc3ccc(-n4cccn4)cc3)CC2)c1,9%
13,CC(C)(C)CCN1CCC(NC(=O)c2ccc(-c3cccc(C(F)(F)F)c3)s2)CC1,95% (active)
14,N#Cc1ccc(-c2nc(CO)c(C(=O)NCCCCN3CCC(c4ccc5c(c4OCC(N)=O)CCCC5)CC3)s2)cc1,9%
15,O=C(/C=C/c1ccc(Cl)c(Cl)c1)NCCCCCN1CC[C@H](NC(=O)Nc2ccc(Oc3ccccc3)cc2)C1,47%
16,COCCC[C@H]1C(=O)O[C@H]2CCC[C@@H]21,-9%
17,CN(C)Cc1ccc(-c2cccc(NC(=O)c3ccc(Cl)cc3)c2)cc1,24%
18,O=C(NCCCCCN1CCC(c2c[nH]c3ccccc23)CC1)Nc1cccc(Cl)c1,36%
19,Fc1ccc2nc(-c3ccc(-c4ccc(CNCc5ccccc5)cc4)cc3)[nH]c2c1,35%
20,CN(C)c1ccc(N=C2N=C(Nc3ccc(N(C)C)cc3)c3ccccc32)cc1,23%

# Target: L-lactate dehydrogenase (Plasmodium falciparum (isolate CDC / Honduras)) (UniProt Q27743)
# Sequence (Q27743 whole entry, looked up): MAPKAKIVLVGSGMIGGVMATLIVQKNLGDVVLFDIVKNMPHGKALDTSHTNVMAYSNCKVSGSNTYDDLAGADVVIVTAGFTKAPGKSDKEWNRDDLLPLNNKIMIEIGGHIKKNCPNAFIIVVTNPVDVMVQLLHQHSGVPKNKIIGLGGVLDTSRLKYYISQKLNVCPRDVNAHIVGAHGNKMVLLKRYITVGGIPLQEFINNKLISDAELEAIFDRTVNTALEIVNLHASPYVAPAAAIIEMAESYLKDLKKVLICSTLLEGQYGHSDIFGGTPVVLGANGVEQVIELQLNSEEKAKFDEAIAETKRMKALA
# Assay: PfLDH activity inhibition – cell lysate, 3D7 strain, counter-screen for P. falciparum growth inhibition project (AID 2304);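 also: 0% = vehicle and 100% = reference inhibitor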
# Settings: P. falciparum 3D7 crude extract, LDH APAD/NBT absorbance; at 2 µM; hits give high values
row,SMILES,inhibition
1,Cc1cccc(NC(=O)NC2CCN(CCCCCNC(=O)/C=C/c3ccc(Cl)c(Cl)c3)CC2)c1,-3%
2,CCOC(=O)c1ccc(N=C2SC(=Cc3cc(Br)ccc3O)C(=O)N2C)cc1,-2%
3,Cc1cc(N(C)C)nc(Nc2ccc(NC(=O)CCc3ccccc3)cc2)n1,1%
4,O=C(NC1CCCC1)c1ccc(N2CCC(NCc3cccc(C(F)(F)F)c3)CC2)cc1,1%
5,Cc1cccc2[nH]c(-c3ccc(-c4ccc(NC(=O)Nc5ccc(Cl)c(Cl)c5)cc4)cc3)nc12,0%
6,CNCCNCc1cccc(-c2cccc(-c3nc4c(C)cccc4[nH]3)c2)c1,1%
7,NC1=NC2(CCCCC2)N(OCCOc2ccc(Cc3ccccc3)cc2)C(N)=N1,2%
8,CCCC(C)Nc1nc(C)cc(N[C@@H](CC(C)C)C(=O)Nc2ccc(OC)cc2)n1 (stereo not given in full),-1%
9,Nc1nccc2ccc(-c3cccc(O)c3)cc12,7%
10,CN(Cc1cc(C(F)(F)F)cc(C(F)(F)F)c1)C(=O)C(Cc1ccc(F)cc1)C1CCCNC1 (stereo not given),4%
11,COc1ccc(-c2c(-c3ccc(OCc4ccccc4)cc3O)n[nH]c2C(F)(F)F)cc1,2%
12,Cc1nc(C)c(CC(=O)Nc2ccc(-c3cccc(-c4nc5ccc(C(F)(F)F)cc5[nH]4)c3)cc2)s1,1%
13,CC(Cc1ccc(Cl)cc1)Nc1nc(NC2CCCC2)nc(N2CCC(C#N)(c3ccccc3)CC2)n1 (stereo not given),-6%
14,O=C(c1cc2ccccc2o1)N1CCc2cc3nccc(N4CCN5CCC[C@H]5C4)c3cc21,2%
15,COc1cc(NC(=O)Nc2ccc(Br)cc2C(=O)Nc2ccc(Br)cc2)cc(OC)c1OC,7%
16,COc1ccc2nccc([C@@H](O)CN3CCC(NC/C=C/c4cccnc4)CC3)c2c1,-2%
17,CC(C)(C)C(=O)Nc1ccc(C(=O)Nc2cccc(-c3nc4ccccc4[nH]3)c2)cc1,1%
18,COc1ccc(Nc2ncc3c(-c4cccc(NC(=O)Cc5ccc(F)cc5)c4)c[nH]c3n2)cc1OC,8%
19,OCC1CCN(Cc2ccc(-c3ccc(-c4nc5ccc(C(F)(F)F)cc5[nH]4)cc3)cc2)CC1,-2%
20,CN(C)CCOc1cc(NC(=O)Nc2ccc(Cl)cc2C(F)(F)F)ccc1I,5%

row,SMILES,inhibition
1,NC(N)=NN=CC(=O)Nc1cccc(C(F)(F)F)c1,1%
2,Cc1cc(Nc2cccc(C(F)(F)F)c2)nc(NCc2ccccc2)n1,0%
3,COc1ccc2nccc([C@@H](O)CN3CCC(NCc4cc5c(Cl)cccc5[nH]4)CC3)c2c1,1%
4,Fc1ccc2[nH]c3c(NCCCN4CCOCC4)ncnc3c2c1,-4%
5,Cc1cc(N2CCC(C)CC2)nc2cc(O)ccc12,-1%
6,COc1ccc2nccc([C@@H](O)CN3CCC(NCc4ccc5sc(=O)[nH]c5c4)CC3)c2c1,-3%
7,COc1ccc(S(=O)(=O)N(CC(=O)NN=C(C)c2cccs2)c2cc(C)cc(C)c2)cc1OC,-1%
8,CC(C)CNCc1ccc(-c2ccccc2CNC2CCN(Cc3ccccc3)CC2)cc1,-3%
9,COc1ccc(CCn2c(=N)c(C(=O)NCc3cccnc3)cc3c(=O)n4ccccc4nc32)cc1,-2%
10,Cc1ccccc1C(O)CNc1ccnc(Nc2cccc(C#N)c2)n1 (stereo not given),0%
11,COc1ccc(NC(=O)NC2CCN(c3ccnc4cc(Cl)ccc34)CC2)cc1,-10%
12,COc1ccccc1C(=O)Nc1cccc(N2CCC(NCc3ccc(-n4cccn4)cc3)CC2)c1,-1%
13,CC(C)(C)CCN1CCC(NC(=O)c2ccc(-c3cccc(C(F)(F)F)c3)s2)CC1,-2%
14,N#Cc1ccc(-c2nc(CO)c(C(=O)NCCCCN3CCC(c4ccc5c(c4OCC(N)=O)CCCC5)CC3)s2)cc1,4%
15,O=C(/C=C/c1ccc(Cl)c(Cl)c1)NCCCCCN1CC[C@H](NC(=O)Nc2ccc(Oc3ccccc3)cc2)C1,-9%
16,COCCC[C@H]1C(=O)O[C@H]2CCC[C@@H]21,-4%
17,CN(C)Cc1ccc(-c2cccc(NC(=O)c3ccc(Cl)cc3)c2)cc1,3%
18,O=C(NCCCCCN1CCC(c2c[nH]c3ccccc23)CC1)Nc1cccc(Cl)c1,-1%
19,Fc1ccc2nc(-c3ccc(-c4ccc(CNCc5ccccc5)cc4)cc3)[nH]c2c1,-4%
20,CN(C)c1ccc(N=C2N=C(Nc3ccc(N(C)C)cc3)c3ccccc32)cc1,-5%
